Data on eight compounds can be found in article PMC5540273 (PLoS ONE, 2017).

SMILES strings stand for the structures.

Test systems include LRRK2; LTK; LYN; MAK; MAP3K15; MAP3K1; MAP3K2; MAP3K3; MAP3K4; MAP4K2; MAP4K3; MAP4K4; MAP4K5; MAPKAPK2; MAPKAPK5; MARK1; MARK2.
Common to all, as to conditions: concentration: 1 μM, replicates: in singlicate; n = 1
The test system of a further experiment is T1, LKB1.
T1 construct: gene STK11

Another experiment concerns T2, LOK.
T2 construct: gene STK10

The subject of another experiment is T3, LZK.
T3 construct: gene MAP3K13
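Further: KINOMEscan kinase panel screen.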

In the case of `Clc1cc(Nc2ncnc3cc[nH]c23)ccc1OCc1ccccn1`, the “%Inh” value was found to be 10% with LKB1; 30% in the experiment with LOK; 0% with LRRK2; 14% with LTK; 15% in the experiment with LYN; 0% in the experiment with LZK. Besides, the “%Inh” value with MAK is reported as 42%; in the experiment on MAP3K15, 46%; in the experiment on MAP3K1, 7%; in the experiment with MAP3K2, 2%; in the experiment on MAP3K3 it was 27%; in the experiment with MAP3K4 it was 10%. Further, the “%Inh” value in the experiment on MAP4K2 came to 0%; in the experiment with MAP4K3, 0%; in the experiment with MAP4K4 it was 4%; in the experiment on MAP4K5, 6%; in the experiment on MAPKAPK2, 5%; with MAPKAPK5, 0%. For the same compound, the figures for the “%Inh” value in the experiment on MARK1 and in the experiment on MARK2 were 13% and 0%, respectively.
Take `O=C(Nc1n[nH]c2nc(-c3ccco3)c(Br)cc12)c1ccc(CN2CCCC2)cc1.O=C(O)[C@H](O)[C@@H](O)C(=O)O` [SB-742352]: the “%Inh” value in the experiment on LKB1 is listed as 0%; in the experiment with LOK, 14%; in the experiment with LRRK2, 0%; in the experiment with LTK, 21%; with LYN, 50%; in the experiment with LZK, 0%. Further, the “%Inh” value in the experiment on MAK amounted to 20%; with MAP3K15, 0%; with MAP3K1, 0%; with MAP3K2, 0%; in the experiment on MAP3K3, 0%; in the experiment on MAP3K4 it was 4%. For the same compound, the “%Inh” value is 34% in the experiment on MAP4K2; 0% in the experiment with MAP4K3; 4% in the experiment on MAP4K4; 24% with MAP4K5; 0% in the experiment on MAPKAPK2; 0% in the experiment with MAPKAPK5. Further, the “%Inh” value with MARK1 was determined as 0%; with MARK2, 1%.
`Cc1ccc(NC(=O)c2cccc(C#N)c2)cc1-c1ccc(C(=O)Nc2ccncc2)cc1` [GSK1398463]: the “%Inh” value is on record as 0% in the experiment on LKB1; 0% in the experiment on LOK; 28% with LRRK2; 0% in the experiment with LTK; 69% in the experiment with LYN; 0% in the experiment on LZK. Also, the “%Inh” value was 36% with MAK; 0% in the experiment on MAP3K15; 12% with MAP3K1; 0% in the experiment with MAP3K2; 0% in the experiment on MAP3K3; 35% with MAP3K4. Further, the “%Inh” value in the experiment with MAP4K2 worked out at 0%; with MAP4K3, 11%; in the experiment on MAP4K4 it was 4%; with MAP4K5 it was 0%; in the experiment on MAPKAPK2, 24%; with MAPKAPK5, 0%. For the same compound, the “%Inh” value with MARK1 and in the experiment on MARK2 was 0% throughout.
On to `CC(C)N1CCC(n2cnc(-c3ccc(F)cc3)c2-c2ccnc(N)n2)CC1` [SB-223132], for which the “%Inh” value with LKB1 is on record as 0%; in the experiment with LOK, 0%; in the experiment on LRRK2, 28%; in the experiment with LTK it was 2%; with LYN, 22%; with LZK it was 0%. The “%Inh” value with MAK is given as 0%; with MAP3K15 it was 0%; with MAP3K1 it was 0%; with MAP3K2, 0%; in the experiment on MAP3K3, 0%; with MAP3K4, 26%. Further, the “%Inh” value is recorded as 0% in the experiment with MAP4K2; 0% in the experiment on MAP4K3; 0% in the experiment with MAP4K4; 0% in the experiment on MAP4K5; 1% with MAPKAPK2; 0% in the experiment on MAPKAPK5. For the same compound, the “%Inh” value in the experiment with MARK1 and with MARK2 was 0% in each case.
For `COc1ccc(NC(=O)Nc2ccc(C)c(-c3ccc(C(=O)Nc4ccncc4)cc3)c2)cc1` [GSK1398475], the “%Inh” value in the experiment on LKB1 worked out at 0%; in the experiment on LOK, 0%; with LRRK2, 0%; with LTK, 7%; in the experiment with LYN it was 34%; with LZK, 0%. Besides, the “%Inh” value turned out to be 10% in the experiment on MAK; 0% in the experiment on MAP3K15; 0% with MAP3K1; 0% in the experiment with MAP3K2; 0% in the experiment with MAP3K3; 0% with MAP3K4. Besides, the “%Inh” value with MAP4K2 is reported as 0%; with MAP4K3, 0%; in the experiment with MAP4K4, 0%; with MAP4K5, 0%; with MAPKAPK2, 6%; with MAPKAPK5, 0%. The “%Inh” value with MARK1 and in the experiment on MARK2 was 0% throughout.
As to `COc1ccc(Nc2nccc(N3CCC(NC(=O)c4cccc(NC(C)=O)c4)C3)n2)cc1` (centres unmarked) [GSK1379732], the “%Inh” value was determined as 22% with LKB1; 0% with LOK; 0% with LRRK2; 0% in the experiment on LTK; 0% in the experiment with LYN; 46% in the experiment with LZK. The “%Inh” value in the experiment on MAK is on record as 14%; in the experiment with MAP3K15, 0%; in the experiment with MAP3K1, 0%; in the experiment with MAP3K2, 0%; with MAP3K3, 0%; in the experiment on MAP3K4, 0%. The “%Inh” value in the experiment on MAP4K2, in the experiment with MAP4K3, in the experiment on MAP4K4, in the experiment on MAP4K5, with MAPKAPK2 and in the experiment with MAPKAPK5 was 0% throughout. For the same compound, the “%Inh” value with MARK1 and with MARK2 was 0% throughout.
In the case of `Cl.c1ccc(Cn2ncc3cc(Nc4ncnc5ccccc45)ccc32)cc1` [GW273749], the “%Inh” value with LKB1, with LOK, in the experiment on LRRK2, in the experiment with LTK, with LYN and in the experiment with LZK was 0% in each case. In addition, the “%Inh” value with MAK stood at 33%; in the experiment on MAP3K15, 0%; in the experiment on MAP3K1, 7%; with MAP3K2, 0%; with MAP3K3 it was 0%; with MAP3K4 it was 0%. The “%Inh” value in the experiment on MAP4K2 amounted to 0%; with MAP4K3 it was 0%; with MAP4K4, 0%; with MAP4K5 it was 0%; in the experiment on MAPKAPK2, 13%; in the experiment on MAPKAPK5, 0%. Further, the “%Inh” value in the experiment with MARK1 and in the experiment with MARK2 was 0% throughout.
Turning to `CCc1nc(-c2cccc(C)c2)c(-c2ccnc(NC(=O)c3ccccc3)c2)s1`, the “%Inh” value in the experiment with LKB1 is 0%; in the experiment on LOK, 11%; in the experiment with LRRK2 it was 3%; in the experiment with LTK, 10%; in the experiment with LYN it was 8%; in the experiment with LZK, 42%. Also, the “%Inh” value is on record as 16% with MAK; 2% in the experiment on MAP3K15; 2% in the experiment with MAP3K1; 0% in the experiment with MAP3K2; 22% with MAP3K3; 0% in the experiment with MAP3K4. The “%Inh” value with MAP4K2, with MAP4K3, in the experiment with MAP4K5, in the experiment with MAPKAPK2, with MAPKAPK5 and in the experiment on MARK2 was 0% each time.
